Inhibition data for 60 compounds are collected here from PubChem BioAssay AID1259343 (VanderVen Lab, College of Veterinary Medicine, Cornell …, 2017).

Screen size: about 6,200 compounds; about 2,900 (47%) were called active. Rule as the data show it: active = inhibition above about 50%; inactive = the rest. The set was probably picked from earlier hits. Some of the results follow.

Broadly, the inhibition is the drop in the measured response relative to a control, in per cent.

This test is described as follows: Mycobacterium tuberculosis growth inhibition, primary screen (AID 1259343). The settings on record: inhibition: at 10 µM, hits give high values; outcome: 10 uM.
Take `CN(Cc1cccnc1)C(=O)c1cc(COc2ccc(F)c(F)c2)on1`: the inhibition was 60.5% (active).
To `CN(c1ccccc1)c1nnc(C(O)c2cc(F)c(F)c(F)c2)s1` (stereo not given) belongs 69.1% (active); to `CC1CCc2c(sc3nc(C(C)C)nc(N4CCN(C(=O)Nc5c(Cl)cccc5Cl)CC4)c23)C1` (stereo not given), 10.7% (inactive); to `COc1ccc(O)c(C=Nc2ccc3c(c2)OCO3)c1`, 65.5% (active).
The same measure for `Cc1ccc(CSc2nc(=O)n3ccc(C)cc3n2)cc1`: 24.5% (inactive); for `CC(C)(C)c1ccc(-c2csc(NC=C(C#N)C#N)n2)cc1`: 75.2% (active); for `COc1cccc(Nc2nccc3c2cc(-c2ccc(N(C)C)cc2)n3C)c1`: 81.2% (active).
Regarding `O=C(NCc1ccc(Cl)s1)c1cc(COc2cccc(C(F)(F)F)c2)on1`, the inhibition was 82.4% (active).
The same measure for `OC(C#Cc1ccccc1)C#CC(O)(c1ccccc1)c1ccccc1` (stereo not given): -2.57% (inactive); for `CCc1c(C)nc(-n2nc(C)cc2NC(=O)c2cccc([N+](=O)[O-])c2C)[nH]c1=O`: 102% (active); for `Cc1ccc(S(=O)(=O)N=[N+]([O-])C2([N+](=O)[O-])COC(C)OC2)cc1` (stereo not given): 102% (active).
The same measure for `O=C(C(Br)=CNc1ccc(Cl)c(Cl)c1)C(F)(F)F`: 87% (active); for `CCOc1ccc(Nc2cncc(Cl)n2)cc1`: 72.5% (active).
The same measure for `COc1ccc(S(=O)(=O)NCCC(C)C)cc1`: 3.91% (inactive); for `Clc1ccc(C=Nc2ccc3c(c2)OCO3)cc1`: 82.9% (active); for `c1cncc(-c2nc(NC3CCCCCCC3)c3ccccc3n2)c1`: 39.2% (inactive).
`COC(=O)c1cc(-c2ccc3c(c2)CC(C)O3)on1` (stereo not given): the inhibition was 45.8% (inactive).
To `Cc1c(NC(=S)NCc2ccccn2)c(=O)n(-c2ccccc2)n1C` belongs 92.7% (active); to `Cc1ccc(NC(=O)C(C)OC(=O)c2cccc(C)c2C)cc1` (stereo not given), 18.8% (inactive); to `CC(C)CCn1c(N2CCCCC2)nc2c1c(=O)n(C)c(=O)n2C`, -32.3% (inactive).
The same measure for `CCC1CCC(=NNC(=O)c2ccc(COc3ccccc3)cc2)CC1` (stereo not given): 97.1% (active); for `COc1ccc(CC(=O)Nc2cc(-c3cccs3)nn2-c2nc(C)cc(=O)[nH]2)cc1`: 99.4% (active); for `O=C(CC1CCCO1)NCc1cccc(OCc2ccccc2)c1` (stereo not given): 39.5% (inactive).
To `COc1cccc(-c2cn3c(C(=O)Nc4ccccn4)csc3n2)c1` belongs 75.6% (active); to `CC(C)=CCCC(C)=CC=NNc1ccc([N+](=O)[O-])cc1`, 62% (active).
Consider `Fc1ccc(Cl)cc1Oc1ccc2c(C3CC3)noc2n1`, for which the inhibition is 61.4% (active).
The same measure for `CCN(CC)C(=O)N1CCN(c2ccc(Nc3ccnc4cc5ccccc5cc34)cc2)CC1`: -24.5% (inactive).
Turning to `[O-]/[N+](Cc1ccccc1)=N/OCc1ccccc1`, the inhibition was 83.2% (active).
The same measure for `Cc1ccc(S(=O)(=O)NC(C)c2ccc(Cl)cc2Cl)s1` (stereo not given): 42.2% (inactive); for `Cc1ccc(C)c(COc2cccn3c(CCNC(=O)COCc4ccccc4)cnc23)c1`: 33.6% (inactive).
As for `Cc1nc2ccc(I)cn2c1C=NNc1ccc2ccccc2c1`, the inhibition was 60.2% (active).
To `CN(C)S(=O)(=O)c1ccc(CNc2cc(F)ccc2Cl)o1` belongs -3.01% (inactive); to `CCCCCCNC(=O)n1cc(F)c(=O)[nH]c1=O`, 97% (active).
Consider `O=[N+]([O-])c1ccc(NN=C2CCCCCCC2)cc1`, for which the inhibition was 88.4% (active).
In the case of `CC(=NNC(=S)NC(C)C)c1ccc2c(c1)OCCO2`, the inhibition was 88.1% (active).
Consider `CS(=O)(=O)c1nc(-c2ccccc2)cc(C(F)(F)F)n1`, for which the inhibition is 99.7% (active).
In the case of `CCc1ccc(NC(=O)N2CCN(c3nc(-c4ccc(Cl)cc4)nc(C)c3C)CC2)cc1`, the inhibition was 28.1% (inactive).
Take `O=C(c1ccc(Cl)s1)N1CCCC(Nc2ccc3c(c2)OCO3)C1` (stereo not given): the inhibition was 44.6% (inactive).
To `CC(CCc1ccccc1)NC(=O)c1c(O)nc2sccn2c1=O` (stereo not given) belongs 62.6% (active); to `CS(=O)(=O)NCc1ccc(Oc2ccccc2F)c(F)c1`, 1.57% (inactive); to `O=S(=O)(Cc1ccccc1)c1nnnn1-c1ccccc1`, 101% (active).
The same measure for `O=c1[nH]c(=S)[nH]c(O)c1N=Nc1ccc(F)cc1`: 104% (active); for `Brc1ccccc1-c1csc(=Nc2cccnc2)n1C1CC1`: 36.9% (inactive); for `Fc1ccc(NN=Cc2ccc(F)c(F)c2)c(F)c1`: 40.3% (inactive).
With `CCOC(=O)c1ccc(N2CN=c3sc(=Cc4ccccc4)c(=O)n3C2)cc1`, the inhibition was 88.9% (active).
For the compound `N#Cc1c(F)cccc1Oc1ccc(C(=O)O)cc1`, the inhibition was 39.2% (inactive).
With `Cc1ccccc1OCC(=O)N1CCOC(COCc2ccccc2F)C1` (stereo not given), the inhibition is 72.4% (active).
To `COc1ccc(CC(=O)N(CC(=O)N2CCc3sccc3C2c2ccc(Cl)cc2Cl)Cc2ccc(F)cc2)cc1` (stereo not given) belongs 3.26% (inactive); to `CCOc1ccc(N=Nc2c(C)n[nH]c2C)cc1`, -45% (inactive); to `O=S(=O)(c1ccc(F)c(F)c1)N1CCN(c2ccc(O)cc2)CC1`, 56.7% (active).
To `COc1cc(OC)c(OC)cc1C=NNc1ccc(F)cc1F` belongs 84.3% (active); to `Cc1cc2nc(CN(C)Cc3nc(Cc4cccc(C(F)(F)F)c4)no3)[nH]c2cc1C`, “inactive”.
To `NC(Cc1ccc(Cl)cc1)c1csc(Nc2ccc(-c3ccccc3)nn2)n1` (stereo not given) belongs 91.2% (active); to `O=C(NCc1ccc(OC(F)F)cc1)c1ccc(Cl)cc1`, 85.9% (active); to `COc1ccccc1CCNc1nncc(-c2ccccc2)n1`, “inactive”.
As for `O=C(CSc1ccc2nc(-c3ccccc3)cn2n1)c1ccccc1`, the inhibition is 65.7% (active).
As for `COc1ccc(NC(=S)Nc2ccc3cn[nH]c3c2)cc1`, the inhibition is 68.9% (active).
For the compound `COc1ccc(Oc2ccc(CNCc3ccc(C)s3)cn2)cc1`, the inhibition was 78.2% (active).
To `O=C(NCc1ccccc1F)c1cccc(COCC(F)(F)C(F)F)c1` belongs 68.7% (active).
To `O=C(Nc1ccc(Oc2ccccc2)nc1)C1CCN(Cc2cccc3nonc23)CC1` belongs “inactive”.
